For 20 compounds, growth inhibition, inhibition and outcome results are on record in PubChem BioAssay.

Unmarked numbers belong to inactive results. For some of these results: Entries with a potency or affinity are not part of this list. Calls of active or inactive are those of the source. Unless noted, how the calls were made is not given here.

Assay [1] is described as follows: antimalarial activity against Dd2 strain (AID 2302;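 active means growth inhibition above 50% at the single 2 µM test dose, taken to imply half-maximal potency below 2 µM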;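 further: 0% = DMSO untreated growth and 100% = chloroquine plus artemisinin killed control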). Particulars: P. falciparum Dd2 in RBCs, LDH growth readout, 72 h; at 2 µM; active compounds read high.
A short description of assay [2]: human hepatoma cell viability loss – ATP luminescence, cytotoxicity control for P. falciparum antimalarial project, primary screen (AID 2303;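 active means inhibition above 50%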;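 further: 0% = DMSO wells and 100% = digitonin-killed cells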). Particulars: HepG2 viability, 24-48 h, at 10 µM, active compounds read high.
Assay [3] concerns the target L-lactate dehydrogenase (Plasmodium falciparum (isolate CDC / Honduras)) (UniProt Q27743). The assay is described as follows: PfLDH activity inhibition – cell lysate, 3D7 strain, counter-screen for P. falciparum growth inhibition project (AID 2304).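 Further: 0% = vehicle and 100% = reference inhibitor.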 Conditions: P. falciparum 3D7 crude extract, LDH APAD/NBT absorbance; at 2 µM; active compounds read high.
The nature of assay [4]: inhibition of 3D7 malaria parasite growth – strain 3D7 (AID 2306).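 Further: 0% = DMSO wells and 100% = chloroquine plus artemisinin control wells.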 Conditions: P. falciparum 3D7 erythrocytic growth, LDH absorbance, 72 h; at 2 µM; active compounds read high.
Assay [5] has as its target Calcium-dependent protein kinase 1 (Plasmodium falciparum (isolate 3D7)) (UniProt P62344). Kind of assay: PfCDPK1 kinase inhibitors, biochemical, TCAMS library (AID 1159585; cut-off not given, nearly all actives have IC50 up to about 0.98 µM;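 further: inhibitors leave more ATP so luminescence rises with inhibition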). Particulars: recombinant PfCDPK1, Kinase-Glo ATP depletion luminescence. On the technique in general: In Kinase-Glo more light means more ATP remaining.
The target of assay [6] is Plasmodium falciparum protein kinase 6 (PK6, PF3D7_1337100) (UniProt Q8IDW1). Kind of assay: PfPK6 kinase inhibitors, biochemical, TCAMS library (AID 1159586). Particulars: recombinant PfPK6, Kinase-Glo ATP depletion luminescence.
Plasmodium falciparum protein kinase 6 (PK6, PF3D7_1337100), sequence (Q8IDW1 1-305): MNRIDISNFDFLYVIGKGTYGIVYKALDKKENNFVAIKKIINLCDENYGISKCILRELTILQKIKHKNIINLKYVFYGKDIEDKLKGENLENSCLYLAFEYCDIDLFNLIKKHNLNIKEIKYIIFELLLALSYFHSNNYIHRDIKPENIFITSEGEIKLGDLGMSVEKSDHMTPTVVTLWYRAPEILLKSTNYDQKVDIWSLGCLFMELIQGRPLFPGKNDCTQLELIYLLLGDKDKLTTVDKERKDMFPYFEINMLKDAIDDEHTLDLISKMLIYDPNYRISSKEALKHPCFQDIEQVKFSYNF
Assay [7] addresses Protein kinase 7 (PK7), Plasmodium falciparum 3D7 (PF3D7_0213400) (UniProt Q7YTF7). The assay is described as follows: inhibition of Plasmodium PK7 catalytic activity – biochemical, TCAMS antimalarial set, Kinase-Glo luminescence (AID 1159587). Conditions: recombinant PfPK7, Kinase-Glo ATP depletion luminescence.
In assay [8] the target is Calcium-dependent protein kinase 4 (Plasmodium falciparum (isolate 3D7)) (UniProt Q8IBS5). Kind of assay: PfCDPK4 kinase inhibitors, biochemical, TCAMS library (AID 1159588; cut-off not given, nearly all actives have IC50 up to about 0.91 µM). Particulars: recombinant PfCDPK4, Kinase-Glo ATP depletion luminescence.
Calcium-dependent protein kinase 4 (Plasmodium falciparum (isolate 3D7)), sequence (Q8IBS5 whole entry, looked up): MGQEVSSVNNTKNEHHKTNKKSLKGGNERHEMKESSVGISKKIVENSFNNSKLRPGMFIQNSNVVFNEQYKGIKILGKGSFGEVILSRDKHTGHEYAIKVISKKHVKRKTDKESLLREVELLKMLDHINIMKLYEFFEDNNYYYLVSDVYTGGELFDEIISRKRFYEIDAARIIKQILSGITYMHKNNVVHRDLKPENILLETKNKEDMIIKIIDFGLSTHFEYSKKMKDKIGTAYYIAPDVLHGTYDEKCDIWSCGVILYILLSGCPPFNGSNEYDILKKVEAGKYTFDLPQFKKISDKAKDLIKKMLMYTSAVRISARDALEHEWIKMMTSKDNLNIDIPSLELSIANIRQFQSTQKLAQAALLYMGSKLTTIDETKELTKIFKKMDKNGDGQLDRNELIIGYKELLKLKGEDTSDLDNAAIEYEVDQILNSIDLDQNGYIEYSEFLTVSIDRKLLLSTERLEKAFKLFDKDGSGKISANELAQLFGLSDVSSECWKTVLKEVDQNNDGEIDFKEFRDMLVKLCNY

Protein kinase 7 (PK7), Plasmodium falciparum 3D7 (PF3D7_0213400), sequence (Q7YTF7 1-343): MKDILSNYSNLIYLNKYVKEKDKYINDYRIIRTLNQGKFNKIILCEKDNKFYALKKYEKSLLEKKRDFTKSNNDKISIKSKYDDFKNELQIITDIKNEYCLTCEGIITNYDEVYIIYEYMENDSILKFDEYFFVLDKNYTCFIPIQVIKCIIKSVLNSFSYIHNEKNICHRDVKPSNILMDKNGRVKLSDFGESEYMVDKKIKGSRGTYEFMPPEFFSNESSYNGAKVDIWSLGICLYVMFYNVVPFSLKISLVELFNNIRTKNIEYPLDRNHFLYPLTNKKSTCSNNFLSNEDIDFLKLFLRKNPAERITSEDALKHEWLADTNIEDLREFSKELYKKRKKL
Calcium-dependent protein kinase 1 (Plasmodium falciparum (isolate 3D7)), sequence (P62344 whole entry, looked up): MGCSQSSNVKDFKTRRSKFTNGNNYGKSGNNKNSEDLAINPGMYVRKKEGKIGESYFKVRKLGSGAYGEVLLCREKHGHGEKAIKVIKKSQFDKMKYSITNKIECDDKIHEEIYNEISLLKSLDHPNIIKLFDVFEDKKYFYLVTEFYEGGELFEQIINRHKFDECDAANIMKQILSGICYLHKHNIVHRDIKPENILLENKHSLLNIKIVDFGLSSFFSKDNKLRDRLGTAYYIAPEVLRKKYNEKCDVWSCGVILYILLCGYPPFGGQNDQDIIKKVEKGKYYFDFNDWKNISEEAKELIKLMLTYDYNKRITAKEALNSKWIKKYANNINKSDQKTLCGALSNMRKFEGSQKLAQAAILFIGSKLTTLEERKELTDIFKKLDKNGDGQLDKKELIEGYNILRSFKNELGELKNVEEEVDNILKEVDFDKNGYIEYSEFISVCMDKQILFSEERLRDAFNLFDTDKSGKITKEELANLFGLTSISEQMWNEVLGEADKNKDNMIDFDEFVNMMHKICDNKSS
L-lactate dehydrogenase (Plasmodium falciparum (isolate CDC / Honduras)), sequence (Q27743 whole entry, looked up): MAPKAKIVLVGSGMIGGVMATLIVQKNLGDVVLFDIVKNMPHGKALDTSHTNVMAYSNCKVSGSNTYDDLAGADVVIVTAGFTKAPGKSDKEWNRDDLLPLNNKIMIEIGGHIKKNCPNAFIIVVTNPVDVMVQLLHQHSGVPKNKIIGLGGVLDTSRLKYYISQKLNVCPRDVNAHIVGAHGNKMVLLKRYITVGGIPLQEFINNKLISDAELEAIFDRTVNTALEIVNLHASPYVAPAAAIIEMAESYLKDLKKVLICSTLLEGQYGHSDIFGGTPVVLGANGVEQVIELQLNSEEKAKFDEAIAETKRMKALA

For orientation: inhibition means the relative decrease from the control value, in per cent. As for `COc1ccc(N2CCN(CCCCNC(=O)c3ccc(/C=C/c4ccc(Cl)c(Cl)c4)cc3)CC2)c(OC)c1`, the growth inhibition in assay [1] is 51% (active); in assay [4], 101% (active). The inhibition is 51% (active) in assay [2] and -8% in assay [3]. Further, the outcome in assay [5], in assay [6], in assay [7] and in assay [8] was inactive.

`CC(=O)Nc1ncc(C(=O)Nc2cccc(-c3cccc(-c4nc5ccc(F)cc5[nH]4)c3)c2)s1`: the results for the growth inhibition in assay [1] and in assay [4] were 93% (active) and 101% (active), respectively. Besides, the figures for the inhibition in assay [2] and in assay [3] were 27% and 5%, respectively. Further, the result in assay [5], in assay [6], in assay [7] and in assay [8] was inactive.

As for `Cc1cccc(-c2nn(-c3ccccc3)c3[nH]c(=O)c(CN4CCSCC4)cc23)c1`, the growth inhibition in assay [1] and in assay [4] was 98% (active) throughout. The figures for the inhibition in assay [2] and in assay [3] were -3% and 0%, respectively. In addition, the outcome in assay [5], in assay [6], in assay [7] and in assay [8] was inactive.

In the case of `CC(=O)N1CCN(c2ccc(NC(=O)c3oc(-c4ccccc4)nc3C(F)(F)F)cn2)CC1`, the growth inhibition in assay [1] is 93% (active); in assay [4], 92% (active). For the same compound, the inhibition in assay [2] is -6%; in assay [3], -2%. Moreover, the outcome in assay [5], in assay [6], in assay [7] and in assay [8] was inactive.

As to `CCc1ccc(CN(Cc2ccc(C)cc2)Cc2ccc(NC(C)=O)cc2)cc1`, the figures for the growth inhibition in assay [1] and in assay [4] were 79% (active) and 89% (active), respectively. Moreover, the figures for the inhibition in assay [2] and in assay [3] were 6% and -1%, respectively. Moreover, the result in assay [5], in assay [6], in assay [7] and in assay [8] was inactive.

Turning to `O=C(Nc1cccc(F)c1)N[C@H]1CCN(CCCCCNC(=O)[C@@H]2C[C@H]2c2ccc(Cl)c(Cl)c2)C1`, the values for the growth inhibition in assay [1] and in assay [4] were 1% and 90% (active), respectively. For the same compound, the values for the inhibition in assay [2] and in assay [3] were 41% and -1%, respectively. Also, the result in assay [5], in assay [6], in assay [7] and in assay [8] was inactive.

With `CCOc1ccc2c(NN=Cc3c4ccccc4cc4ccccc34)cc(C)nc2c1`, the values for the growth inhibition in assay [1] and in assay [4] were 94% (active) and 90% (active), respectively. Further, the figures for the inhibition in assay [2] and in assay [3] were -4% and 0%, respectively. The result in assay [5], in assay [6], in assay [7] and in assay [8] was inactive.

For the compound `COc1ccccc1/C=C/C(=O)NC1CCC(CCN2CCc3ccc(-c4cc(C)no4)cc3CC2)CC1` (stereo not given), the growth inhibition in assay [1] was 11%; in assay [4], 95% (active). In addition, the inhibition in assay [2] is 47%; in assay [3] it was 0%. Besides, the result in assay [5], in assay [6], in assay [7] and in assay [8] was inactive.

Take `O=C(c1cccc(Cl)c1)N1CCN(c2ccc([N+](=O)[O-])c(NC3CC3)c2)CC1`: the growth inhibition is 79% (active) in assay [1] and 100% (active) in assay [4]. In addition, the inhibition in assay [2] was 11%; in assay [3], 4%. The result in assay [5], in assay [6], in assay [7] and in assay [8] was inactive.

With `CN1CCN(c2ccnc3ccc(NC(=O)Cc4cccc(Cl)c4Cl)cc23)CC1`, the growth inhibition is 64% (active) in assay [1] and 102% (active) in assay [4]. The inhibition in assay [2] is 8%; in assay [3], 3%. Moreover, the outcome in assay [5], in assay [6], in assay [7] and in assay [8] was inactive.

Turning to `Oc1ccc(CCNc2nc(NCCOc3ccccc3-c3ccccc3)nc(N3CCNCC3)n2)cc1`, the growth inhibition was 17% in assay [1] and 93% (active) in assay [4]. In addition, the inhibition in assay [2] was 22%; in assay [3] it was -1%. Also, the result in assay [5], in assay [6], in assay [7] and in assay [8] was inactive.

Consider `O=C(NCCCc1ccccc1)c1ccc(O)c(-c2cc(Cl)cc(Cl)c2)c1`, for which the growth inhibition is 98% (active) in assay [1] and 99% (active) in assay [4]. The inhibition in assay [2] is -1%; in assay [3], -3%. The outcome in assay [5], in assay [6], in assay [7] and in assay [8] was inactive.

In the case of `O=c1cc(NCCCNCc2cc(Cl)c(Cl)cc2Cl)[nH]c2ccccc12`, the growth inhibition is 20% in assay [1] and 93% (active) in assay [4]. Besides, the inhibition is 7% in assay [2] and -1% in assay [3]. The outcome in assay [5], in assay [6], in assay [7] and in assay [8] was inactive.

As to `CN1CCCC(CN2CCN(Cc3cccc(-c4ccc(-c5nc6ccccc6[nH]5)cc4)c3)CC2)C1` (stereo not given), the growth inhibition was 101% (active) in assay [1] and 100% (active) in assay [4]. In addition, the values for the inhibition in assay [2] and in assay [3] were 73% (active) and -2%, respectively. The outcome in assay [5], in assay [6], in assay [7] and in assay [8] was inactive.

Turning to `O=C(NCC(CCN1CCC(c2c[nH]c3ccccc23)CC1)c1ccccc1)Nc1ccc(Cl)c(Cl)c1` (stereo not given), the figures for the growth inhibition in assay [1] and in assay [4] were 53% (active) and 101% (active), respectively. For the same compound, the inhibition in assay [2] was 46%; in assay [3], 5%. Moreover, the result in assay [5], in assay [6], in assay [7] and in assay [8] was inactive.

For `COc1ccc2nccc([C@@H](O)CN3CCC(NC/C=C/c4cccnc4)CC3)c2c1`, the growth inhibition was 19% in assay [1] and 100% (active) in assay [4]. For the same compound, the figures for the inhibition in assay [2] and in assay [3] were -7% and -2%, respectively. The outcome in assay [5], in assay [6], in assay [7] and in assay [8] was inactive.

With `CC(C)=CC1C(C(=O)n2c(N)nc3ccccc32)C1(C)C` (stereo not given), the growth inhibition is 3% in assay [1] and 99% (active) in assay [4]. Moreover, the inhibition in assay [2] is 16%; in assay [3], -6%. Moreover, the result in assay [5], in assay [6], in assay [7] and in assay [8] was inactive.

For the compound `N#Cc1ccc2c(c1)CCN(CCC1CCC(NC(=O)/C=C/c3ccc4ccccc4c3)CC1)CC2` (stereo not given), the growth inhibition in assay [1] is 12%; in assay [4] it was 97% (active). Besides, the inhibition in assay [2] was 20%; in assay [3], 4%. The result in assay [5], in assay [6], in assay [7] and in assay [8] was inactive.

On to `Cc1ccc(CNC(=O)[C@H](CCCN)Nc2cc(C)nc(Nc3ccccc3)n2)cc1`, for which the figures for the growth inhibition in assay [1] and in assay [4] were -4% and 90% (active), respectively. Moreover, the inhibition in assay [2] is -2%; in assay [3] it was 2%. Moreover, the outcome in assay [5], in assay [6], in assay [7] and in assay [8] was inactive.

For the compound `Cc1sc2ncnc(Sc3nc4ccccc4[nH]3)c2c1C`, the results for the growth inhibition in assay [1] and in assay [4] were 100% (active) and 99% (active), respectively. In addition, the inhibition was 14% in assay [2] and 1% in assay [3]. Further, the outcome in assay [5], in assay [6], in assay [7] and in assay [8] was inactive.
